# Source: PubChem BioAssay (National Center for Advancing Translational Sciences (NCATS))
# Hits are enriched below; roughly 7% of the tested compounds scored in any of these assays.
# IL1B secr inh: inhibitors of inflammasome signaling (IL-1 beta secretion) | THP-1 LPS/ATP IL-1B secretion, AlphaLISA, 16 h; hits give low values | AID 743279 | hit rate 4.7% among 360,000 | activity change, % at 57.5 µM; in the data active = activity change below about -50%; inconclusive = mostly about -30% to -49%; also: % is scaled to controls: 0 for no effect and ±100 for the full control effect
#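 THP-1 cells pretreated 1 hr with compounds (up to 57.5 uM final), then stimulated with LPS (250 ng/mL final) plus ATP (1.25 mM final); secreted IL-1B measured by AlphaLISA after 16 hr, decreased signal indicating inhibition.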
# ATXN2 expr inh: reduces ATXN2 reporter expression in HEK-293 cells; HEK-293 ATXN2-luciferase reporter, luminescence, 24 h; Potency, µM (highest dose often 57 µM), for inactives: at the top dose activity change, negative = inhibition, actives largely listed as inhibitors; hit rate 0.72% among 360,000; AID 1745845; also: potency is read from the fitted curve at half-maximal effect; % is scaled to controls: 0 for no effect and ±100 for the full control effect; nearly all actives have a fitted effect of over 55% in size
#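 ATXN2-luciferase reporter cells (luciferase flanked by upstream and downstream ATXN2 gene portions) were treated 24 h at 37 °C with compounds at up to 57 uM. SteadyGlo luminescence gave expression; GF-AFC fluorescence gave viability.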
# D3 antag: antagonists of human D3 dopamine receptor | P35462 | D3R cells, DiscoveRx beta-arrestin luminescence, antagonist mode; hits give low values | max response, negative = inhibition, % | hit rate 2.5% among 360,000; in the data active = max response below about -50%; inconclusive = no clear call, values can overlap the other calls; also: % is scaled to controls: 0 for no effect and ±100 for the full control effect
# Target sequence (P35462 whole entry, looked up): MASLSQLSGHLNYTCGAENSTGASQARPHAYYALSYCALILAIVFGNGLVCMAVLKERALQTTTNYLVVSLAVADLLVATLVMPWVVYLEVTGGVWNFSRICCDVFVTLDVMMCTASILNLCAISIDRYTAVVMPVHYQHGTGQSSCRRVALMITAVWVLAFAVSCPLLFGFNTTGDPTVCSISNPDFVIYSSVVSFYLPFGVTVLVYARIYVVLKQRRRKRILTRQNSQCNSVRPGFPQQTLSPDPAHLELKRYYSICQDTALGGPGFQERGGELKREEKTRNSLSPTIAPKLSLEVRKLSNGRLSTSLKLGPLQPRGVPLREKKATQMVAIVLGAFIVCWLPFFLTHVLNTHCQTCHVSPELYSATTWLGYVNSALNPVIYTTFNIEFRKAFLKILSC
#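 Cells expressing the human receptor were seeded at 1500 cells/well, incubated overnight at 37 degrees C in 5% CO2, then exposed to library compounds with dopamine controls for 90 minutes at 37 degrees C before luminescent detection.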
# S2 tox: reduces viability in counter-screen for ATXN expression inhibitors | S2 cells (HEK-293 line with an ATXN2-luciferase reporter) viability, CellTiter-Fluor protease fluorescence, 24 h | Potency, µM (titrated, usually from 56.7 µM), actives largely listed as cytotoxic | hit rate 0.49% among 400,000 | AID 651635; also: potency is read from the fitted curve at half-maximal effect; nearly all actives have a fitted effect of over 40% in size
# a7 integrin act: integrin-mediated muscular dystrophy alleviation activation. Potency, µM (highest dose often 38.3 µM), for inactives: at the top dose activation, most hits filed as activators. AID 624291. alpha7betagal myoblasts, beta-gal FDG fluorescence, 48 h. hit rate 0.064% among 350,000;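 also: potency is read from the fitted curve at half-maximal effect; 100% = response of the positive control SU9516; nearly all actives have a fitted effect of over 60% in size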
#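 alpha7betagal+/- myoblasts (passage 13, 250/well) treated 48 h at 37C with compounds at 1:260 dilution of DMSO stock. Lysed, then beta-galactosidase activity read as FDG fluorescence (ex 480/em 540) after 30 min, with pre-read for autofluorescence.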
# D3 ag: activates the human D3 dopamine receptor | P35462 | D3R DiscoveRx beta-arrestin cells, luminescence, 90 min | max activation, % | hit rate 0.58% among 410,000 | AID 652048; in the data active = max activation above about 30%; also: 0% is about no effect
#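 Agonist mode: compounds and dopamine controls were applied to plated cells for 90 min at 37 degrees C after an overnight attachment at 1500 cells/well. Luminescent read-out followed 30 - 60 minutes at room temperature with DiscoveRx detection reagent.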
# An asterisk follows results filed as active; i = inactive; u = inconclusive; x = no result shown; ! = a repeat was not active; [ ] = remark or other dose. Unless noted, calls follow the shape of the dose curve; as a rule, active = well fitted curve in the direction sought with a large enough effect; inconclusive = small, poorly fitted or top-dose-only effect, or another doubt; inactive = no such curve, though single readings can be large; an effect the other way counts as inactive or inconclusive.
SMILES,IL1B secr inh,ATXN2 expr inh,D3 antag,S2 tox,a7 integrin act,D3 ag
CC(=O)CC[N+](C)(C)C,-96*,54%,13,u,-34%,5
COC(=O)c1cc(OC)c(OC)cc1NC(=O)c1ccco1,-62*,-12%,12,i,-26%,6
Cc1ccc(Cl)cc1N1CCN(S(=O)(=O)c2ccc3c(c2)oc(=O)n3C)CC1,-5,-21%,4,i,6%,-6
CN(C)CCOc1nc(-c2ccccc2)nc2c1oc1ccccc12,-99*,u,2,i,-23%,-8
COC(=O)c1ccc(/C=N/Nc2nc(C)c(C)s2)cc1,x,105%,-13,x,12%,-2
CCN1CCN(Cc2ccc(NC(=O)c3ccc(C)c(NC(=O)C4=NN(c5ccccc5)C(=O)C4)c3)cc2C(F)(F)F)CC1,16,4%,-1,i,1%,8
CC(=O)Nc1ccc(S(=O)(=O)NCc2ccc(C(=O)NCCN(C)Cc3ccccc3)cc2)cc1,-8,2%,u,i,x,-11
O=C(Nc1cccc(C(F)(F)F)c1)C(Sc1ncnc2ccccc12)c1ccccc1 (stereo not given),-108*,-12%,-12,i,-14%,-4
Cc1ccc2c(c1)C(CCN)C(=O)N2Cc1ccccc1 (stereo not given),-7,-14%,-106*,i,-60%,-30
O=C(c1ccccc1)c1ccc(-c2ccc(O)cc2)cc1,-81*,-1%,0,i,-24%,5
CC1=C(C(=O)N2CCOCC2)CC(CC(=O)NCc2cccs2)C(=O)N1Cc1ccc(C(C)(C)C)cc1 (stereo not given),22,3%,20,i,-14%,-4
O=c1[nH][nH]c(C(F)(F)F)c1C=NCc1cccc(Cl)c1,10,-5%,-88*,i,1%,-4
OC(COC(c1ccccc1)c1ccccc1)CN1CCc2ccccc2C1 (stereo not given),-87*,-10%,-54*,i,-36%,-12
CC(=O)c1cccc(NC(=O)C(C)OC(=O)CCn2c(C)csc2=O)c1 (stereo not given),-1,x,7,i,-27%,-2
CC(=O)NN1C(=O)/C(=C\c2ccc(Br)o2)SC1=S,-97*,-28%,-59*,i,-43%,-4
OC(CNCc1ccco1)COc1ccccc1 (stereo not given),7,3%,-55*,i,-28%,-22
CCCNC(=O)c1c(N)n(-c2ccc3c(c2)OCO3)c2nc3ccccc3nc12,-22,-37%,3,u,2%,0
Cc1cccc(NC(=S)N/C(=N/S(=O)(=O)c2ccccc2)c2ccccc2)c1,0,32%,-61*!,i,0%,-3
COc1cc(C(C)=O)ccc1Oc1ncnc2c1cnn2-c1ccccc1,-2,7%,8,i,18%,36*
COc1ccccc1NC(=O)NC1(C(=O)N2CCC(O)CC2)CCCCC1,10,5%,10,i,-12%,3
COC(=O)CN1C(=O)COc2ccc(S(=O)(=O)N3CCCC3)cc21,-16,-18%,-7,i,-20%,16
FC(F)(F)c1ccccc1Cc1c(-c2ccc(Cl)cc2)nc2ccc(Br)cn12,-9,12%,-54*,u,x,-7
N/C(CC(=O)NCCOc1ccccc1)=N\O,4,-9%,1,i,14%,-1
CCOc1ccc(-n2nc3c(SCCN4CCCC4)nnc(C)c3c2C)cc1,-97*,-2%,12,i,3%,-15
S=C(NCc1ccncc1)Nc1ccc(Cl)c(Cl)c1,-61*,-28%,1,i,-38%,0
SMILES,IL1B secr inh,ATXN2 expr inh,D3 antag,S2 tox,a7 integrin act,D3 ag
Fc1cccc(Cl)c1CNc1n[nH]c(-c2ccco2)n1,x,35%,x,i,x,-4
C/C(N)=C(/C#N)C(=O)CSc1nc2ccccc2c(=O)n1CCCOC(C)C,u,-9%,4,u,6%,-9
CSC(=S)NCc1cccnc1,-63*,-37%,-2,i,-55%,1
COCCNC(=O)/C(=C/c1ccccc1Cl)c1ccccc1,u,6%,12,x,28%,-3
CC1=C(C(=O)OC2CCCCCC2)C(c2ccccc2Cl)CC(=O)N1 (stereo not given),x,0%,x,i,x,0
O=C(NCCCN1CCOCC1)c1ccc2c(=O)n(Cc3ccccc3)c(=S)[nH]c2c1,-73*,-6%,-6,i,7%,-14
Cc1cc(/C=N/n2cnnc2)c(C)n1-c1ccc(OCc2ccccc2F)cc1,-85*,u,-14,i,-38%,-5
COc1ccc(Br)c(C(=O)N2CCCC2(C)C(=O)NCC(C)C)c1 (stereo not given),38,8%,0,i,x,-4
Cc1ccc(C2=C(O)c3ccccc3C(=O)C2=O)cc1,11,-23%,-25,u,16%,-14
COc1cc(OC)cc(C(=O)NCC(=O)Nc2ccc(C)c(Cl)c2)c1,-7,-16%,-26,i,0%,-23
C=CCn1c(=O)/c(=C/c2ccc(F)cc2)s/c1=C(\C#N)c1nnc2n1CCCCC2,-67*,-22%,10,i,-26%,-3
CCc1nc(Nc2ccncc2)c2oc3ccccc3c2n1,-59*,u,6,u,-50%,2
CCOc1ccc(NC(=O)CCN2CCN(c3ccccc3OC)CC2)cc1,-22,-7%,-91*,i,4%,-14
Cc1nc2ccc(C(=O)N3CCc4c(cnc(C)c4CNC(=O)/C=C/c4cccs4)C3)cc2nc1C,x,x,x,i,x,x
CC(C)C1NCCc2c1sc1ccccc21 (stereo not given),-50*,-3%,-61*,i,4%,-28
CCOc1ccccc1NC(=O)CCC(=O)Nc1ccccc1OCC,27,-18%,-6,i,7%,-6
CCOC(=O)c1ccc(N2C(=O)C=CC2=O)cc1,-89*,u,-82*,x,-70%,4
CCN(CC)CCN(C(=O)c1ccc(C(=O)c2ccccc2)cc1)c1nc2c(OC)cccc2s1,-66*,-16%,-9,i,5%,-14
CC1=CC(C)(C)Nc2ccc(OC(=O)CCN3C(=O)c4ccccc4C3=O)cc21,-99*,25µM*,13,x,-27%,2
CN(C)c1ccc(CNCc2cccnc2)cc1,16,2%,-1,i,4%,-2
COCCNc1nc(Oc2cccc3ccccc23)c2sccc2n1,14,2%,-5,i,x,54*
CC(C)(C)OC(=O)[C@H](Cc1ccccc1)NC(=O)c1nc[nH]c1C(=O)N[C@@H](CCCCN)C(=O)OC(C)(C)C,-10,u,20,u,-2%,-1
Cc1ccc(N(Cc2ccccc2)C(=O)c2ccc(F)cc2)cc1,-28,19%,1,i,-48%,-3
